# Measurements from PubChem BioAssay (NCATS).
# Results filed as inconclusive are left out. Entries that show only a call come without a potency. Unmarked numbers belong to inactive results. Active and inactive are the calls of the source. The call rests on the fitted dose curve; in most records, active means well fitted curve in the direction sought with a large enough effect; inconclusive means small, poorly fitted or top-dose-only effect, or another doubt; inactive means no such curve, though single readings can be large; an effect the other way counts as inactive or inconclusive.
# Legend:
# [1] = qHTS of pediatric cancer cell lines to identify multiple opportunities for drug repurposing: Confirmatory screen for MG 63 (6-TG R) cells (AID 1347119); further: nearly all actives have a fitted effect of over 55% in size; further: potency means the concentration at half of the fitted maximal effect
# How it was run: (§1)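 Cells (500-1,000/well) rested 5 h, then received compounds for 48 h; metabolically active cells were measured by CellTiter-Glo luminescence. Final concentrations spanned up to 46 µM (MIPE, 11-point) or 0.59 nM-46 µM (NPC, 8-point) in primary screens, 11-point in follow-ups.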
# [2] = qHTS of pediatric cancer cell lines to identify multiple opportunities for drug repurposing: Confirmatory screen for control Hh wild type fibroblast cells (AID 1347121); further: nearly all actives have a fitted effect of over 70% in size
# How it was run: as §1
# [3] = qHTS of pediatric cancer cell lines to identify multiple opportunities for drug repurposing: Confirmatory screen for U-2 OS cells (AID 1347122); further: nearly all actives have a fitted effect of over 65% in size; further: potency means the concentration at half of the fitted maximal effect
# How it was run: as §1
# [4] = qHTS of pediatric cancer cell lines to identify multiple opportunities for drug repurposing: Confirmatory screen for Rh41 cells (AID 1347123);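 further: 48 h compound exposure; nearly all actives have a fitted effect of over 60% in size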; further: potency means the concentration at half of the fitted maximal effect
# How it was run: as §1
# [5] = qHTS of pediatric cancer cell lines to identify multiple opportunities for drug repurposing: Confirmatory screen for RD cells (AID 1347124);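 further: cells exposed to compound for 48 h before viability readout; nearly all actives have a fitted effect of over 65% in size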
# How it was run: as §1
# [6] = qHTS of pediatric cancer cell lines to identify multiple opportunities for drug repurposing: Confirmatory screen for Rh18 cells (AID 1347125); further: nearly all actives have a fitted effect of over 55% in size; further: potency means the concentration at half of the fitted maximal effect
# How it was run: as §1
# [7] = qHTS of pediatric cancer cell lines to identify multiple opportunities for drug repurposing: Confirmatory screen for Rh30 cells (AID 1347126); further: nearly all actives have a fitted effect of over 55% in size; further: potency means the concentration at half of the fitted maximal effect
# How it was run: as §1
# [8] = qHTS of pediatric cancer cell lines to identify multiple opportunities for drug repurposing: Confirmatory screen for SK-N-SH cells (AID 1347129);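 further: cells exposed to compound for 48 h before viability read; nearly all actives have a fitted effect of over 60% in size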; further: potency means the concentration at half of the fitted maximal effect
# How it was run: as §1
# [9] = tested on: Zika virus NS2B-NS3 protease; test: Primary screen GU AMC qHTS for Zika virus inhibitors (AID 1347154); further: nearly all actives have a fitted effect of over 70% in size
# How it was run: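 Fluorogenic AMC-substrate cleavage by noncovalent NS2B-NS3 protease complex (25 nM, pH 8.0 Tris buffer with Tween 20) followed for 15 minutes at room temperature (~20% conversion). Percent inhibition from ex340/em450 signal change, fitted by 4-parameter Hill equation.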
# [10] = qHTS of pediatric cancer cell lines to identify multiple opportunities for drug repurposing: Confirmatory screen for TC32 cells (AID 1347118);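 further: potency means the concentration at half of the fitted maximal effect; cells exposed to compound for 48 h before the read; nearly all actives have a fitted effect of over 65% in size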
# How it was run: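 qHTS, TC32, 48 h drug treatment, CellTiter-Glo luminescence as a proxy for metabolically active cells; primary top concentration 46 µM (MIPE 11-pt, NPC 8-pt); confirmatory 11-pt.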
# [11] = tested on: Zika virus NS2B-NS3 protease (unlinked complex); test: Primary screen GU Rhodamine qHTS for Zika virus inhibitors: Unlinked NS2B-NS3 protease assay (AID 1347159); further: nearly all actives have a fitted effect of over 60% in size; further: potency means the concentration at half of the fitted maximal effect
# How it was run: (§2)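 A qHTS format was used, with compound concentrations ranging up to 114 microM. Each compound was preincubated with 25 nM NS2B-NS3 protease, and the substrate was then added at 1.5 microM. Curves were fitted with a 4-parameter Hill model.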
# [12] = qHTS of pediatric cancer cell lines to identify multiple opportunities for drug repurposing: Confirmatory screen for Saos-2 cells (AID 1347127); further: potency means the concentration at half of the fitted maximal effect; nearly all actives have a fitted effect of over 60% in size
# How it was run: as §1
# [13] = target: Furin (Homo sapiens) (UniProt P09958); test: Furin counterscreen qHTS for Zika virus inhibitors (AID 1347149); further: potency means the concentration at half of the fitted maximal effect; nearly all actives have a fitted effect of over 70% in size
# How it was run: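 Fluorogenic cleavage of BOC-RVRR-AMC (2 microM final, Km ~15 µM) was monitored (ex 340, em 450 nm) at 37C after 15 min RT preincubation of 5 nM furin with compounds in HEPES pH 7.0 buffer with CaCl2 and Triton X-100. Percent inhibition was fitted to a 4-parameter Hill curve.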
# [14] = tested on: Zika virus NS2B-NS3 protease (unlinked complex); test: Confirmatory screen GU AMC qHTS for Zika virus inhibitors (AID 1347153); further: nearly all actives have a fitted effect of over 70% in size
# How it was run: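 Fluorescence change (ex 340/em 450 nm) over 15 min, ~20% substrate conversion, normalized to no-inhibitor and no-enzyme controls, then Hill-fitted. Unlinked protease at 25 nM; AMC peptide 10 µM.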
# [15] = target: N-terminal Xaa-Pro-Lys N-methyltransferase 1 (Homo sapiens) (UniProt Q9BV86); test: qHTS Assay for Inhibitors of N-terminal methyltransferase 1 (NTMT1): LOPAC validation of the NTMT1 SAHH-coupled ThioGlo3 Assay (AID 1347143); details: recombinant NTMT1, SAHH-coupled ThioGlo3 fluorescence
# How it was run: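 Inhibition of NTMT1 methylation of peptide SPKRIA is followed by converting SAH with SAHH and labelling the released thiol with ThioGlo3. Plates are read at 340/450nm before and 30 min after reagent addition, both at room temperature.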
# [16] = tested on: Zika virus NS2B-NS3 protease (unlinked); test: Optimization of GU AMC qHTS for Zika virus inhibitors: Unlinked NS2B-NS3 protease assay (AID 1347151); details: recombinant ZIKV NS2B-NS3 protease, fluorogenic AMC substrate; further: potency means the concentration at half of the fitted maximal effect; nearly all actives have a fitted effect of over 80% in size
# How it was run: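 Fluorescence gain (340/450 nm) over 15 min at room temperature, ~20% conversion, gave percent inhibition fitted to a 4-parameter Hill equation; enzyme was unlinked NS2B-NS3 (25 nM final), pH 8.0 Tris buffer.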
# [17] = Confirmatory screen GU Rhodamine qHTS for Zika virus inhibitors qHTS (AID 1347157); further: nearly all actives have a fitted effect of over 70% in size; further: potency means the concentration at half of the fitted maximal effect
# How it was run: as §2
# [18] = ZIKV-mCherry secondary qHTS for Zika virus inhibitors (AID 1347158); further: top concentration of the series differs between compounds
# How it was run: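 Vero cells (5,000/well) were given compound, then infected with ZIKV-mCherry at MOI 1 for 48–72 h at 37 °C. After PFA fixation and Hoechst staining, imaging gave percent mCherry-positive cells. The positivity threshold was RFU above 450, 3 SD over negative controls.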
# Sequence of N-terminal Xaa-Pro-Lys N-methyltransferase 1 (Homo sapiens) (Q9BV86 whole entry, looked up): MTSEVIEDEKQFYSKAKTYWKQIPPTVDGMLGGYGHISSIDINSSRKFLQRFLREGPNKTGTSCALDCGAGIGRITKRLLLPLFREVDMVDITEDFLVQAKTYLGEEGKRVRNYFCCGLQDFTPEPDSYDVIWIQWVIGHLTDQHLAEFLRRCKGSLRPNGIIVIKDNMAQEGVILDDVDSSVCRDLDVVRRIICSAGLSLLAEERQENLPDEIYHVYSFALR
# Sequence of Furin (Homo sapiens) (P09958 whole entry, looked up): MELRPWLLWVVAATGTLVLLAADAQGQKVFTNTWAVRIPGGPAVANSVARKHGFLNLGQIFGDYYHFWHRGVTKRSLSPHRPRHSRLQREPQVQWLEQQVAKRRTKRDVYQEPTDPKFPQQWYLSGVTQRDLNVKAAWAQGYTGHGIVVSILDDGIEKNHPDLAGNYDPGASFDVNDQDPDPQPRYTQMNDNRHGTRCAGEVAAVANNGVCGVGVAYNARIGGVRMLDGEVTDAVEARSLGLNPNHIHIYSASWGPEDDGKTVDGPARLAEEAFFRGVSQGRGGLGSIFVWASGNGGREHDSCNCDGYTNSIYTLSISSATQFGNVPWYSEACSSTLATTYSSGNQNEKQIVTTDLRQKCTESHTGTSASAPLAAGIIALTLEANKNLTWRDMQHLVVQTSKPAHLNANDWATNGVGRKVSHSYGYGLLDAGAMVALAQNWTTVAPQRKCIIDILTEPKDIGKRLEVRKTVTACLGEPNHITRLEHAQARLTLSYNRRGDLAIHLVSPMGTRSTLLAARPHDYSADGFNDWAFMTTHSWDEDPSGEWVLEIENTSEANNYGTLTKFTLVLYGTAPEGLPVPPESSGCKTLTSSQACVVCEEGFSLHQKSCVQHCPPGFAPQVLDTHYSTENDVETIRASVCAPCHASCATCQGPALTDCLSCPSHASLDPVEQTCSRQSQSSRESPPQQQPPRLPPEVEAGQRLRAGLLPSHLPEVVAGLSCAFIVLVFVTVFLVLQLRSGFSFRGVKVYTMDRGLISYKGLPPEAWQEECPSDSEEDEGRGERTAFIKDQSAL
compound,measurement,setting,value
CC=CC1=C(C(=O)O)N2C(=O)[C@H](NC(=O)[C@H](N)c3ccc(O)cc3)[C@@H]2SC1,Potency,[1],inactive
same,Potency,[2],inactive
same,Potency,[3],inactive
same,Potency,[4],inactive
same,Potency,[5],inactive
same,Potency,[6],inactive
same,Potency,[7],inactive
same,Potency,[8],inactive
same,Potency,[9],inactive
O=C(Cc1ccc(-c2ccc(OCCN3CCOCC3)cc2)cn1)NCc1ccccc1,Potency,[10],0.117 µM (active)
same,Potency,[1],82.7 nM (active)
same,Potency,[4],92.8 nM (active)
same,Potency,[6],inactive
same,Potency,[7],inactive
same,Potency,[9],inactive
same,Potency,[11],inactive
Nc1ncnc2c1c(-c1cnc3[nH]ccc3c1)nn2C1CCCC1,Potency,[10],1.47 µM (active)
same,Potency,[1],414 nM (active)
same,Potency,[6],2.93 µM (active)
same,Potency,[7],585 nM (active)
same,Potency,[12],1.85 µM (active)
same,Potency,[8],1.87 µM (active)
same,Potency,[9],inactive
same,Potency,[11],inactive
CCC(=C(c1ccccc1)c1ccc(OCCN(C)C)cc1)c1ccccc1,Potency,[10],20.8 µM (active)
same,Potency,[2],inactive
same,Potency,[4],inactive
same,Potency,[7],inactive
same,Potency,[12],18.5 µM (active)
same,Potency,[9],inactive
CCn1cc(-c2ccnc3[nH]c(-c4cccc(CN(C)C)c4)cc23)c(-c2ccc(NC(=O)N(C)C)cc2)n1,Potency,[13],21.5 µM (active)
Cc1cc(N2CCOCC2)cc2[nH]c(-c3c(NC[C@@H](O)c4cccc(Cl)c4)cc[nH]c3=O)nc12,Potency,[14],inactive
NCC(=O)Nc1ccc(-n2nc(C(F)(F)F)cc2-c2ccc3c(ccc4ccccc43)c2)cc1,Potency,[3],26.1 nM (active)
O=c1c2ccccc2nc2n1CCc1c-2[nH]c2ccccc12,Potency,[15],56.2 µM (active)
same,Potency,[16],26.7 µM (active)
N#Cc1c(O)c2c(-c3ccc(-c4ccccc4O)cc3)csc2[nH]c1=O,Potency,[17],2.21 µM (active)
same,Potency,[18],inactive
O=C(O)C1(Cc2cccc(Nc3nccs3)n2)CCC(Oc2cccc(Cl)c2F)CC1 (stereo not drawn),Potency,[17],6.98 µM (active)
Cc1cc(CN2CCN(c3c(Br)cnc4nc(-c5ccc(N6CCN(C)CC6)cc5)[nH]c34)CC2)no1,Potency,[18],inactive
Clc1cccc(-c2nnnn2Cc2cccnc2)c1Cl,Potency,[9],inactive
same,Potency,[11],inactive
CC(O)C1C(=O)N2C(C(=O)O)=C(SC3CNC(C(=O)N(C)C)C3)C(C)C12 (stereo not drawn),Potency,[9],inactive
same,Potency,[11],inactive
Cn1cc(-c2ccncc2)c(-c2ccc(OCc3ccc4ccccc4n3)cc2)n1,Potency,[9],inactive
same,Potency,[11],inactive
C[C@@H]1COC(Nc2ccc3ncnc(Nc4ccc(OCc5nccs5)c(Cl)c4)c3c2)=N1,Potency,[9],inactive
same,Potency,[11],inactive
O=C(O)c1ccc2c(c1)nc(Nc1cccc(Cl)c1)c1ccncc12,Potency,[9],inactive
same,Potency,[11],39.8 µM (active)
O=C(O)Cn1nnc(-c2cc(N3CCC(Oc4cc(F)ccc4Br)CC3)no2)n1,Potency,[17],27.8 µM (active)
same,Potency,[11],22.4 µM (active)
O=C1CCC[C@@H]2[C@H]3CCC[N+]4([O-])CCC[C@@H](CN12)[C@@H]34 (stereo partly drawn),Potency,[9],inactive
same,Potency,[11],inactive
CC(C)c1noc(N2CCC(COc3ccc(-c4ccc(S(C)(=O)=O)cc4)nc3)CC2)n1,Potency,[9],inactive
same,Potency,[11],inactive
O=C(O)CCCc1c[nH]c2ccccc12,Potency,[9],inactive
same,Potency,[11],inactive
NC1(Cc2ccc(Cl)cc2)CCN(c2ncnc3[nH]ccc23)CC1,Potency,[9],inactive
same,Potency,[11],inactive
COc1cc2c(Nc3ccc(NC(=O)c4ccccc4)cc3)ncnc2cc1OCCCN1CCOCC1,Potency,[9],inactive
same,Potency,[11],inactive
C[C@]1(CO)CN(c2cc(C(=O)Nc3ccc4c(c3)-c3c(c(C(N)=O)nn3-c3ccc(F)cc3)CC4)c(Cl)cn2)C[C@@]1(C)CO,Potency,[11],inactive
CCN(CC)CCNC(=O)c1ccc2nc(-c3ccccc3)c(-c3ccc(CN4CCC(n5c(=O)[nH]c6ccccc65)CC4)cc3)nc2c1,Potency,[9],inactive
same,Potency,[11],inactive
COc1ccc2c(c1)CC[C@@H](CN(C)CC(=O)O)[C@H]2c1ccccc1,Potency,[9],inactive
same,Potency,[11],inactive
Nc1cccc(-c2cc3c(Oc4cccc(O)c4)ncnc3[nH]2)c1,Potency,[11],inactive
N#CCNC(=O)c1ccc(-c2ccnc(Nc3ccc(N4CCOCC4)cc3)n2)cc1,Potency,[9],inactive
same,Potency,[11],inactive
Nc1ncnc2c1c(-c1cccc(OCc3ccccc3)c1)cn2C1CC(CN2CCCC2)C1 (stereo not drawn),Potency,[9],inactive
same,Potency,[11],inactive
COc1cc2c(cc1-c1c(C)noc1C)ncc1[nH]c(=O)n([C@H](C)c3ccccn3)c12,Potency,[17],inactive
same,Potency,[11],inactive
Fc1cc(-c2cccc3ncc(-c4cnn(C5CCNCC5)c4)nc23)cc(F)c1CN1CCOCC1,Potency,[9],inactive
same,Potency,[11],inactive
COc1ccc2c(OCc3nnc4ccc(-c5ccccc5)nn34)ccnc2c1,Potency,[9],inactive
same,Potency,[11],inactive
CC(=O)c1c(C)c2cnc(Nc3ccc(N4CCNCC4)cn3)nc2n(C2CCCC2)c1=O,Potency,[9],inactive
same,"activity change, negative = inhibition",[11],5.34% [at 11.5 µM]
COc1cc2c(Oc3ccc4[nH]c(C)cc4c3F)ncnc2cc1OCCCN1CCCC1,Potency,[9],inactive
same,Potency,[11],inactive
CCCCOc1c(C(=O)c2c(F)cc(C)cc2F)cnc2n[nH]cc12,Potency,[9],inactive
same,Potency,[11],inactive
Cc1cc(Nc2cc(CN3CCOCC3)c3nc(C)c(Cc4ccc(Cl)cc4F)n3n2)n[nH]1,Potency,[9],inactive
same,Potency,[11],inactive
CC1(O)CC(c2nc(-c3ccc4ccc(-c5ccccc5)nc4c3)c3c(N)nccn23)C1 (stereo not drawn),Potency,[9],inactive
same,Potency,[11],inactive
Clc1cccc(-n2nnnc2NCc2ccccc2Oc2ccccn2)c1Cl,Potency,[9],inactive
same,Potency,[11],inactive
Cc1cc(Nc2nc(N[C@@H](C)c3ccc(F)cc3)c(C#N)cc2F)n[nH]1,Potency,[11],inactive
CC(C)Nc1cc(C(F)(F)F)cc2nc(NC(=O)c3cccnc3)nn12,Potency,[9],inactive
same,Potency,[11],inactive
CC(=O)Nc1sc2c(c1-c1nc3ccccc3s1)CNC2,Potency,[11],inactive
Cc1coc2c1C(=O)C(=O)c1c-2ccc2c1CCCC2(C)C,Potency,[11],22.4 µM (active)
CC1(C)CC(=O)c2c(C(F)(F)F)nn(-c3ccc(C(N)=O)c(NC4CCC(OC(=O)CN)CC4)c3)c2C1 (stereo not drawn),Potency,[9],inactive
same,Potency,[11],inactive
COc1cc(C(=O)N2CCC(N3CCN(C)CC3)CC2)ccc1Nc1ncc2c(n1)N(C)c1ccccc1C(=O)N2C,Potency,[9],inactive
same,Potency,[11],inactive
